# From the supplement of paper PMC7695840
# Where a name gives a salt, the structure may show the parent alone.
# What was measured:
# [1] = system: Staphylococcus aureus MW2 delta-mecA (mecA-); assay: normalized GFP fluorescence (growth of mecA- strain) (fraction of control range); higher = more growth of mecA- strain; details: compound concentration: 150 uM; cefoxitin: subinhibitory; fluorescent label: GFP
# Outline: (§1)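 Compound at 150 μM (1.5% DMSO) in 1536-well plates received 5 µL/well of pre-induced S. aureus MW2 cells mixed 1:1, gene-carrying with DsRed and gene-deleted with GFP, in LB with a daily-set subinhibitory antibiotic dose, single replicate. After 20 h unshaken at 37 °C, 90% humidity, DsRed (540/590) and GFP (485/520) were measured and scaled per plate between single-strain control medians. Plates with high untreated ratios and rows with DsRed/GFP >10 were excluded.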
# [2] = system: Staphylococcus aureus MW2 (mecA+); assay: normalized DsRed fluorescence (growth of mecA+ strain) (fraction of control range); higher = more growth of mecA+ strain; details: compound concentration: 150 uM; cefoxitin: subinhibitory; fluorescent label: DsRed
# Outline: as §1
Structure (SMILES),normalized GFP fluorescence [1],normalized DsRed fluorescence [2]
CC(C)/N=c1\cc2n(-c3ccc(Cl)cc3)c3ccccc3nc-2cc1Nc1ccc(Cl)cc1,0.344,1.15
CN1CCN(CC/C=C2/c3ccccc3Sc3ccc(S(=O)(=O)N(C)C)cc32)CC1,0.0289,1.9
Nc1nc2[nH]cnc2c(=S)[nH]1,0.329,1.33
O=C1NCC2(CCN(CCc3ccccc3)CC2)O1,0.307,0.724
CCOC(=O)c1ncn2c1CN(C)C(=O)c1cc(F)ccc1-2,0.408,0.611
C[N+]1(C)[C@@H]2C[C@@H](OC(=O)C(O)(c3cccs3)c3cccs3)C[C@H]1[C@@H]1O[C@@H]12 [Tiotropium Bromide hydrate],0.394,0.674
O=c1[nH]c(=O)n([C@H]2C[C@H](O)[C@@H](CO)O2)cc1I [Idoxuridin],0.512,0.959
CC(Oc1c(Cl)cccc1Cl)C1=NCCN1 (stereo unspecified),0.693,0.569
Cc1[nH]c2ccccc2c1CCNCc1ccc(/C=C/C(=O)NO)cc1 [Panobinostat],0.228,1.43
CCC(C)n1ncn(-c2ccc(N3CCN(c4ccc(OCC5COC(Cn6cncn6)(c6ccc(Cl)cc6Cl)O5)cc4)CC3)cc2)c1=O (stereo unspecified),0.389,0.642
CN(C)C(=N)NC(=N)N,0.544,0.887
CCCNS(=O)(=O)Nc1ncnc(OCCOc2ncc(Br)cn2)c1-c1ccc(Br)cc1 [Macitentan],0.0399,0.379
Nc1ccc(S(=O)(=O)Nc2ccccn2)cc1,0.364,0.542
COCCOC(=O)C1=C(C)NC(C)=C(C(=O)OC/C=C/c2ccccc2)C1c1cccc([N+](=O)[O-])c1 (stereo unspecified) [Cilnidipine],0.176,0.777
CC(NCCc1ccc(O)cc1)C(O)c1ccc(O)cc1 (stereo unspecified),0.828,0.736
CC(=O)O[C@H]1C[C@@H]2CC[C@@H]3[C@H](CC[C@@]4(C)[C@H]3C[C@H]([N+]3(C)CCCCC3)[C@@H]4OC(C)=O)[C@@]2(C)C[C@@H]1N1CCCCC1,0.425,0.572
NS(=O)(=O)c1cc2c(cc1C(F)(F)F)NCNS2(=O)=O,0.22,0.753
CC(=O)N[C@H]1[C@H]([C@H](O)[C@H](O)CO)OC(C(=O)O)=C[C@@H]1NC(=N)N [Zanamivir (Relenza)],0.233,0.719
N[C@@H](Cc1ccc(O)c(O)c1)C(=O)O,0.506,0.611
CC(C)(C)c1ccc(C(O)CCCN2CCC(C(O)(c3ccccc3)c3ccccc3)CC2)cc1 (stereo unspecified),0.00757,0.056
COc1ccc(OC)c(C(O)CNC(=O)CN)c1 (stereo unspecified),0.301,0.764
COC(c1ccccc1)(c1ccccc1)[C@H](Oc1nc(C)cc(C)n1)C(=O)O [Ambrisentan],0.466,0.281
CO[C@H]1C[C@@H]2CC[C@@H](C)[C@@](O)(O2)C(=O)C(=O)N2CCCC[C@H]2C(=O)O[C@H]([C@H](C)C[C@@H]2CC[C@@H](OC(=O)C(C)(CO)CO)[C@H](OC)C2)CC(=O)[C@H](C)/C=C(\C)[C@@H](O)[C@@H](OC)C(=O)[C@H](C)C[C@H](C)/C=C/C=C/C=C/1C [Temsirolimus (Torisel)],-0.00155,1.96
Nc1nc2ccc(OC(F)(F)F)cc2s1,0.622,0.37
COc1cc(C)c(/C=C/C(C)=C/C=C/C(C)=C/C(=O)O)c(C)c1C [Acitretin],0.0102,0.289
CC(=O)Oc1cc2c(s1)CCN(C(C(=O)C1CC1)c1ccccc1F)C2 (stereo unspecified) [Prasugrel (Effient)],0.226,0.841

Structure (SMILES),normalized GFP fluorescence [1],normalized DsRed fluorescence [2]
Cc1ncc(C[n+]2csc(CCO)c2C)c(N)n1,0.111,1.23
Cc1ccc(Nc2nccc(N(C)c3ccc4c(C)n(C)nc4c3)n2)cc1S(N)(=O)=O [Pazopanib],0.64,0.586
CN(C)CCC=C1c2ccccc2C=Cc2ccccc21,0.0981,1.21
CC1(C)S[C@@H]2[C@H](NC(=O)[C@H](C(=O)O)c3ccsc3)C(=O)N2[C@H]1C(=O)O,0.468,0.864
CNC[C@H](O)[C@@H](O)[C@H](O)[C@H](O)CO [Meglumine],0.21,0.823
O=C(NC(Cc1cc(=O)[nH]c2ccccc12)C(=O)O)c1ccc(Cl)cc1 (stereo unspecified) [Rebamipide],0.175,0.942
OC(CCN1CCCC1)(c1ccccc1)C1CCCCC1 (stereo unspecified),0.159,1.7
COc1cc(CNC(=O)CCCC/C=C/C(C)C)ccc1O,0.0346,0.539
OC[C@H]1O[C@@H](c2ccc(Cl)c(Cc3ccc(O[C@H]4CCOC4)cc3)c2)[C@H](O)[C@@H](O)[C@@H]1O,0.499,0.698
COc1ccc2c(c1OC)C(=O)O[C@@H]2[C@H]1c2c(cc3c(c2OC)OCO3)CCN1C,0.473,0.698
CC(C)OC(=O)C(C)(C)Oc1ccc(C(=O)c2ccc(Cl)cc2)cc1,0.203,0.698
CC(C)NCC(O)COc1ccc(CCOCC2CC2)cc1 (stereo unspecified) [Betaxolol hydrochloride (Betoptic)],0.372,0.674
Nc1ccc(S(=O)(=O)Nc2ncccn2)cc1,0.475,0.718
C[C@H](CS)C(=O)N1CCC[C@H]1C(=O)O,0.232,0.842
O=C(c1ccc(F)cc1)C1CCN(CCn2c(=O)[nH]c3ccccc3c2=O)CC1,0.217,0.83
Cc1[nH+]cc(COP(=O)([O-])[O-])c(CN(CCN(CC(=O)[O-])Cc2c(COP(=O)([O-])O)c[nH+]c(C)c2O)CC(=O)[O-])c1O.[Mn].[Na+].[Na+].[Na+],0.415,0.481
CCCCCCOC(=O)NC(=N)c1ccc(NCc2nc3cc(C(=O)N(CCC(=O)OCC)c4ccccn4)ccc3n2C)cc1,0.00832,0.473
C[C@]12CC[C@@H]3c4ccc(O)cc4C[C@@H](CCCCCCCCC[S+]([O-])CCCC(F)(F)C(F)(F)F)[C@H]3[C@@H]1CC[C@@H]2O (stereo partly specified),0.185,0.667
CCOC(=O)[C@H](CCc1ccccc1)N[C@@H](C)C(=O)N1Cc2cc(OC)c(OC)cc2C[C@H]1C(=O)O [Moexipril HCl],0.373,0.48
Cc1nnc(NS(=O)(=O)c2ccc(N)cc2)s1,0.326,1.88
O=C(O)COCCN1CCN([C@H](c2ccccc2)c2ccc(Cl)cc2)CC1,0.222,0.775
COc1ccc2cccc(CCNC(C)=O)c2c1 [Agomelatine],0.243,0.62
CCCN1CCCC[C@H]1C(=O)Nc1c(C)cccc1C [Ropivacaine HCl],0.242,1.01
CCOC(=O)[C@H](CCc1ccccc1)N[C@@H](C)C(=O)N1Cc2ccccc2C[C@H]1C(=O)O,0.324,0.737
Cc1nc(-c2ccc(OCC(C)C)c(C#N)c2)sc1C(=O)O [Febuxostat (Uloric)],0.0973,0.396
NS(=O)(=O)c1cc(Cl)c(Cl)c(S(N)(=O)=O)c1 [Dichlorphenamide (Diclofenamide)],0.31,0.653

Structure (SMILES),normalized GFP fluorescence [1],normalized DsRed fluorescence [2]
CC(C)[C@H](N)C(=O)OCC(CO)OCn1cnc2c(=O)nc(N)[nH]c21 (stereo partly specified),0.546,0.722
CC(COc1ccccc1)NC(C)C(O)c1ccc(O)cc1 (stereo unspecified),0.474,0.631
C=C1[C@H](CO)[C@@H](O)C[C@@H]1n1cnc2c(=O)[nH]c(N)nc21 [Entecavir hydrate],0.319,0.447
Cn1c(=O)c2c(ncn2C)n(C)c1=O,0.319,0.708
CC(CN1c2ccccc2Sc2ccccc21)N(C)C (stereo unspecified),-0.00976,0.917
NS(=O)(=O)c1cc(C(=O)O)c(NCc2ccco2)cc1Cl,0.306,0.841
CC(=O)OCC(=O)[C@@]12OC(C)(C)O[C@@H]1C[C@H]1[C@@H]3C[C@H](F)C4=CC(=O)C=C[C@]4(C)[C@@]3(F)[C@@H](O)C[C@@]12C,0.439,0.736
CC(C)NCC(O)COc1cccc2ccccc12 (stereo unspecified),0.142,1.24
O=C(Nc1c(Cl)cncc1Cl)c1ccc(OC(F)F)c(OCC2CC2)c1 [Roflumilast (Daxas)],0.368,0.773
CCN(CC)C(=O)C1(c2ccccc2)CC1CN (stereo unspecified),0.155,0.617
Cn1cnc2c1c(=O)[nH]c(=O)n2C,0.351,0.469
CC(=O)NCCCS(=O)(=O)O,0.628,0.742
CC(C)c1ccc2oc3nc(N)c(C(=O)O)cc3c(=O)c2c1,0.212,0.319
OCCOCCN1CCN(C2=Nc3ccccc3Sc3ccccc32)CC1 [Quetiapine fumarate (Seroquel)],0.0887,1.15
COC(=O)C1=C(C)NC(C)=C(C(=O)OC)C1c1ccccc1[N+](=O)[O-],0.0465,0.832
CC1=CC(=O)c2ccccc2C1=O,0.0466,0.307
Cc1c(O)c(=O)ccn1C [Deferiprone],0.292,0.96
C[C@]12C=CC(=O)N[C@@H]1CC[C@@H]1[C@@H]2CC[C@]2(C)[C@@H](C(=O)Nc3cc(C(F)(F)F)ccc3C(F)(F)F)CC[C@@H]12 [Dutasteride],0.284,0.52
Cc1ncc([N+](=O)[O-])n1CCO,0.562,0.581
Nc1ncn([C@@H]2O[C@H](CO)[C@@H](O)[C@H]2O)c(=O)n1,0.292,0.51
O=C(CCCN1CC=C(n2c(=O)[nH]c3ccccc32)CC1)c1ccc(F)cc1,0.664,0.702
CNCC[C@H](Oc1cccc2ccccc12)c1cccs1,-0.0294,0.838
CCN(CC)C(=O)c1cccnc1,0.263,0.829
CC(=O)N(CC(O)CO)c1c(I)c(C(=O)NCC(O)CO)c(I)c(C(=O)NCC(O)CO)c1I (stereo unspecified),0.415,0.849
C=C[C@H]1CN2CC[C@H]1C[C@@H]2[C@@H](O)c1ccnc2ccc(OC)cc12,0.452,0.631
Cc1ccc(O)c([C@H](CCN(C(C)C)C(C)C)c2ccccc2)c1 [Tolterodine tartrate (Detrol LA)],0.08,0.489
